Source: PubChem (several laboratories)
Rows were chosen to be rich in hits. Some 1.9% of all compounds tested hit in one or more screens of this group.
HMGR II inh: blocks class II HMG-CoA reductase of Enterococcus faecalis; purified E. faecalis HMGR, NADPH absorbance 340 nm kinetic; inhibition, % at 10 µM; 0.41% of 190,000 active;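 active = inhibition above a set limit, the median over all tested compounds plus 3 SD, cut at about 9.5% in these data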;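 note: enzyme runs in reverse so mevalonate oxidation gives rising NADPH absorbance; 0% = complete reaction with DMSO and 100% = background rate lacking mevalonate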
Furin inh: blocks human furin protease activity | inhibition, % at 20 µM or 30 µM | AID 463115 | 0.061% of 220,000 active | purified furin, fluorogenic substrate cleavage; in the data active = inhibition above about 25%
EP2 mod: modulates human prostaglandin E2 receptor EP2 signaling; P43116; EP2-expressing cells, cAMP HTRF FRET, PGE2 co-stimulation; induction, % at 25 µM; 0.83% of 260,000 active;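 active = compounds whose cAMP rise, as percent of the full-agonist control response, exceeds 60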;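 note: rat C6 glioma line stably carrying human EP2 under a CMV promoter; the protocol text gives 20 µM as final concentration; 100% = response of wells given 1 µM PGE2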
Target sequence (P43116 whole entry, looked up): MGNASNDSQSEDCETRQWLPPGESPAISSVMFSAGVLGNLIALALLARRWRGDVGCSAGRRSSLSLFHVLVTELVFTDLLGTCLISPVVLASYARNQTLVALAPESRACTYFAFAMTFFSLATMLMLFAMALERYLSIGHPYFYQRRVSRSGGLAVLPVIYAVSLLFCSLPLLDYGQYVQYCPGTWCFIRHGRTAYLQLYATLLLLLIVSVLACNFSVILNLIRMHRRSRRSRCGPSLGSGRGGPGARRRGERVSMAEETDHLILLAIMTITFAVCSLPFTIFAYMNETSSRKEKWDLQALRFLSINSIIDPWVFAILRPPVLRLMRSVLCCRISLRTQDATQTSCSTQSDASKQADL
m-calpain inh: inhibitors of pig calpain II | purified calpain II, fluorogenic peptide substrate, 30 min | inhibition, % at 16 µM | 0.37% of 220,000 active | AID 1236;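 active = inhibition above about 50%, limit read from the data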
PGE2 EP2 inh: blocks the human prostaglandin E2 receptor EP2; P43116; C6 glioma cells expressing human EP2, cAMP TR-FRET; cells stimulated with saturating PGE2; inhibition, % at 25 µM; 0.52% of 260,000 active;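 active = percent inhibition above 40 after rounding to a whole number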;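 note: rat C6 glioma host cells with rolipram phosphodiesterase inhibitor present; the protocol text gives 20 µM as final concentration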
An asterisk follows results filed as active; . = not tested or not shown; ! = not active in a repeat.

SMILES | HMGR II inh | Furin inh | EP2 mod | m-calpain inh | PGE2 EP2 inh
Cc1cc(C)cc(Oc2nc(C(F)(F)F)nc3ccccc23)c1 | 2 | 16 | 61* | -11 | 9
O=C1CCc2cc(S(=O)(=O)NCc3ccccc3CN3CCOCC3)ccc2N1 | . | . | -77 | . | 1
Cn1c(=O)c2c(-c3ccc4c(c3)OCO4)c3c(nc2n(C)c1=O)-c1ccccc1C3O (stereo not drawn) | . | . | 0 | . | 17
C/C(=N\NC(=S)NC1CCCCC1)c1ccc(OC(F)F)cc1OC(F)F | -8 | -12 | -33 | 54* | 20
COC(=O)c1c(-c2cc(OC)c(OC)c(OC)c2)c2ccc(OCc3ccccn3)cc2c(=O)n1-c1ccc(N)cc1 | . | . | 18 | . | 9
COC1=CC(=O)C(O)=C(CCCCCCC/C=C/CCCCCCCC2=C(O)C(=O)C=C(OC)C2=O)C1=O | . | . | . | . | 54*
Cc1cc(N/N=C/c2ccc(O)c(C)c2O)nc(-c2ccccc2O)n1 | -5 | -2 | -7 | -52 | 91*
Cc1ccc2oc(=O)n(CCCOc3ccccc3C)c2c1 | -9 | -11 | 32 | 22 | 17
CN1CCC[C@H]1c1cccnc1.O=C(O)c1ccccc1O.O=C([OH2+])c1ccccc1O.O=C([OH2+])c1ccccc1O.O=C([OH2+])c1ccccc1O.[Cu] | . | . | 9 | . | 40*
CCN(Cc1ccccc1)C(c1cc2cc(C)ccc2[nH]c1=O)c1nnnn1CCOC (stereo not drawn) | -5 | -18 | 27 | -18 | 12
CC(C)(C)C1=CC=C(C(C)(C)C)C(=O)C1=O | . | -11 | -47 | 28 | 102*
CCCCCCc1c(O)c2ccccc2[nH]c1=O | 0 | -21 | 16 | -52 | 7
CC(C)(C)C1CCc2sc(C(=O)NNC(=O)CCl)cc2C1 (stereo not drawn) | 3 | -33 | 6 | 66* | 12
CCc1cc(N2CCN(c3ncccn3)CC2)n2nc3nc(C)cc(C)c3c2n1 | . | . | 2 | . | 5
N=c1sc2ccccc2n1CCS (tested in a mixture with another compound) | . | . | -27 | . | 57*
COC(=O)C1=C(C)NC(=O)NC1c1cccc(OC)c1OCC#N (stereo not drawn) | . | . | 2 | . | 5
N#C/C(=C(/O)c1ccc([N+](=O)[O-])o1)c1nc2ccccc2[nH]1 | . | -25 | -43 | -18 | 17
CN1/C(=C\C=C2/SC(=S)NC2=O)C(C)(C)c2ccccc21 | 4 | -20 | -3 | -45 | 17
Fc1ccccc1-c1nc(-c2ccc(Cl)cc2)no1 | . | -1 | . | . | 0
COc1ccc(NC(=O)c2ccc(=O)oc2)cc1 | -3 | -12 | -12 | 52* | .
Cc1ccc(OCC(=O)NC(=S)Nc2ccc3c4c(cccc24)CC3)cc1 | 0 | -29 | 62* | 18 | 20
CCc1ccc(NC(=O)CSc2nc3cc(OC)ccc3cc2C#N)cc1 | . | . | 27 | . | 19
C=CCn1c(N2CCC(C(=O)NCCN3CCOCC3)CC2)nc2ccccc21 | . | . | -62 | . | .
CCCn1nnc(NC(=O)COc2ccc(C)c(C)c2)n1 | . | . | -52 | . | 3
S=C(Nc1ccc(Cl)cc1Cl)NC1CCN(Cc2ccccc2)CC1 | -2 | -15 | -5 | -12 | 4
SMILES | HMGR II inh | Furin inh | EP2 mod | m-calpain inh | PGE2 EP2 inh
CCC(=O)N(CCCN(C)C)c1nc(-c2cc(OC)ccc2OC)cs1 | -1 | -11 | -9 | -28 | 3
Nc1nc(SCc2ccccc2Cl)ns1 | 13* | -26 | 6 | -22 | 11
CN(C)CCCNC(=O)c1cc(C(=O)C2CCCCC2)c[nH]1 | 17* | -24 | -4 | -6 | 5
Cc1ccc(C)c2[nH]c(=O)c(CN(CCN3CCOCC3)Cc3nnnn3Cc3ccccc3)cc12 | . | . | -44 | . | 19
CC(=O)c1cccc(NC(=O)c2c(F)c(F)c(F)c(F)c2F)c1 | -1 | -11 | 8 | 51* | 16
COc1ccc(N2CCN(Cc3nnnn3CC3CCCO3)CC2)cc1 (stereo not drawn) | . | . | 16 | . | 17
Cc1cc(C)nc(NS(=O)(=O)c2ccc(NC(=S)NC(=O)/C=C/c3cccs3)cc2)n1 | . | . | -117 | . | 63*
COc1cc(C)c(-c2nc(NC(=O)C3(C)CCCO3)sc2C)cc1C (stereo not drawn) | . | . | -19 | . | 3
O=C(Nc1ccccc1)c1nn(-c2ccccc2)c(=O)cc1C(F)(F)F | -2 | -11 | 8 | 14 | 15
O=C(NNC(=O)c1ccc(NC(=O)c2ccccc2)cc1)c1ccccc1 | 0 | -27 | -4 | -2 | 4
COc1ccccc1N1CCN(C(=O)Cn2nc(-c3ccco3)cc(N)c2=O)CC1 | . | . | -23 | . | 10
O=C(O)c1ccc2c(c1C(=O)O)C(=O)OC2(c1ccc(O)cc1)c1ccc(O)cc1 | . | . | 20 | . | 44*
O=C1CC(=O)CC(c2ccccc2)C1 | -3 | -8 | 10 | 26 | 7
c1csc(CN2CCC(n3cnc4cccnc43)CC2)c1 | . | . | 4 | . | .
C=CCSc1nc2ccccc2c(=O)n1C1CCOC(C)(C)C1 (stereo not drawn) | . | -13 | 76* | 5 | 5
COc1ccc(-c2noc(COc3ccc4c(c3)OCO4)n2)cc1 | 5 | -13 | -17 | -40 | 99*
O=C(OCCN1C(=O)c2ccccc2C1=O)c1ccc(S(=O)(=O)N2CCCCCC2)cc1 | -4 | -21 | 20 | 68* | 13
CCOc1ccc(C(=O)Nc2ccccc2-c2ccccc2)cc1Cl | 4 | -24 | 11 | -14 | 8
CCOc1ccccc1NC(=O)CSc1ncnc2sc3c(c12)CCC(C)C3 (stereo not drawn) | . | . | 65* | . | 16
Cc1cccc(N(CC(=O)NCc2ccncc2)S(C)(=O)=O)c1C | . | . | -3 | . | 14
CN(C)c1ccc2c3c(ccc(N(C)C)c13)COC2 | 15* | -18 | -10 | -29 | 7
CC(C)(C)c1ccc2c(c1)C(=O)c1ccccc1C2=O | 4 | -17 | 16 | -3 | 9
COc1ccc(C(=O)Nc2ccc(S(=O)(=O)Nc3ccccn3)cc2)cc1 | . | . | -33 | . | 7
CC1=C(C#N)c2nc(N)c(C#N)c(C)c2/C1=C\c1ccc(C)cc1 | -4 | -9 | -111 | -112 | 40*!
COc1cccc(C2=NN(C(=O)c3ccccc3)C(O)(C(F)(F)F)C2)c1 (stereo not drawn) | -2 | 2 | 64* | 5 | .
SMILES | HMGR II inh | Furin inh | EP2 mod | m-calpain inh | PGE2 EP2 inh
O=C1C(=O)c2ccccc2C(O)=C1C(CCc1ccccc1)C1=C(O)c2ccccc2C(=O)C1=O | . | . | 27 | . | 42*
CCc1nc(NCc2ccccc2)c(C#N)c2c1CCCC2 | -3 | -29 | 64* | 6 | 2
Oc1cccc2ccc(SSc3ccc4cccc(O)c4n3)nc12 | . | . | -63 | . | 106*
Cc1nn(C)cc1S(=O)(=O)NCC1(c2ccccc2)CCCC1 | . | . | -17 | . | 9
COc1cccc(CC2(CO)CCCN(Cc3ccccc3-c3ccco3)C2)c1 (stereo not drawn) | -4 | -32 | 63* | 2 | 1
COc1cccc(NC(=O)CSc2nc3cc(OC)ccc3cc2C#N)c1 | . | . | 67* | . | 6
